Compound activity deposited in PubChem by National Center for Advancing Translational Sciences (NCATS).
The list is not random: actives were taken first. Their share in the collection is about 5.4%.
p53 reactivator: qHTS assay for re-activators of p53 using a Luc reporter. H1299 p53-A138V BP100-luciferase reporter, luminescence, 24 h. Potency, µM (titrated, usually from 92.2 µM), most hits filed as activators. 320,000 tested, 0.063% active. AID 504706, 2011; also: nearly all actives have a fitted effect of over 45% in size
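H1299 (p53-null), stable ts p53-A138V + BP100-Luc; 1000 cells/well, Opti-MEM/10% FBS; cpd 4 pt, 1:5; 24 h, 37 deg C, 5% CO2; detection reagent 10 min RT; luminescence.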
CtBP-E1A inh: qHTS Assay for Inhibitors of the CtBP/E1A Interaction; 340,000 tested, 0.49% active; AID 651724, 2012; AlphaScreen GST-E1A/His-CtBP binding, 1536-well; hits give low values; CtBP / adenovirus E1A interaction (AlphaScreen); activity change, % (concentration not given with the values); in the data active = activity change below about -65%; inconclusive = mostly about -30% to -63%
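GST-E1A and His-tagged CtBP (125 nM each as 5X stock) were preincubated with pin-transferred compound for 2 h at 37 °C in the dark, then glutathione donor and nickel acceptor beads were added for 1 h before AlphaScreen reading.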
Six1-Eya2 inh: qHTS Assay for Inhibitors of the Six1/Eya2 Interaction; 360,000 tested, 0.56% active; AlphaScreen GST-Six1/His-Eya2 binding, biochemical; hits give low values; activity change, % (concentration not given with the values); Homeobox protein SIX1 (Homo sapiens) + Protein phosphatase EYA2 (Homo sapiens), …; AID 651725, 2012; in the data active = activity change below about -65%; inconclusive = mostly about -30% to -63%
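Homogeneous AlphaScreen proximity assay pairing GST-Six1 with His-tagged Eya2 (added as 5X mix: 250 nM and 500 nM) in 50 mM Tris pH 8.0, 300 mM NaCl, 1 mM TCEP. Glutathione donor and nickel acceptor beads; 1 h, 37 °C, dark.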
VP16 counter: VP16 counterscreen qHTS for inhibitors of ROR gamma transcriptional activity; 310,000 tested, 3.5% active; AID 2546, 2010; Drosophila S2 Gal4-VP16 UAS-luciferase, luminescence, 20 h; Potency, µM (titrated, usually from 53.6 µM), most hits filed as inhibitors;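 also: Gal4-VP16 expression switched on by copper sulfate through the metallothionein promoter; nearly all actives have a fitted effect of over 50% in size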
RORgamma inh: qHTS for inhibitors of ROR gamma transcriptional activity; Nuclear receptor ROR-gamma (Mus musculus), P51450; Drosophila S2 Gal4-RORgamma UAS-luciferase reporter, 20 h; Potency, µM (series often up to 53.6 µM), hits mostly inhibitors; 310,000 tested, 5.4% active; AID 2551, 2010; also: nearly all actives have a fitted effect of over 60% in size
Target sequence (P51450 whole entry, looked up, the tested form may be a part): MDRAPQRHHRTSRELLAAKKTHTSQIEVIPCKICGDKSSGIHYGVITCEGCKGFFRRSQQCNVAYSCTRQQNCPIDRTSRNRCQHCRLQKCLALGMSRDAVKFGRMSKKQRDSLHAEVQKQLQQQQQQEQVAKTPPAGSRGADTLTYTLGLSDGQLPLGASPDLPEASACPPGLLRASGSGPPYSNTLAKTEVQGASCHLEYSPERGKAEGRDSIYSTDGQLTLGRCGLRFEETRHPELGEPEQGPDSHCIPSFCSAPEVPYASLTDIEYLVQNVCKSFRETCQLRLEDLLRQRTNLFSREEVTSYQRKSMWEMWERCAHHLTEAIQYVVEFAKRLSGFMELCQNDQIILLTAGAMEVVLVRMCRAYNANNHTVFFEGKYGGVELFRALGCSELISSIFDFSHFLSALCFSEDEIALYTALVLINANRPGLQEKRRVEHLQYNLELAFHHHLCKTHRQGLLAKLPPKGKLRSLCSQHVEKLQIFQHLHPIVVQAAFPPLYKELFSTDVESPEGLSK
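Drosophila Schneider cells stably carrying a metallothionein-driven Gal4 DBD–ROR gamma fusion and a UAS-Photinus luciferase reporter were exposed to compound for 1 hr, then induced with copper sulfate (700 uM final) for 20 hr at ambient temperature before luminescence reading.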
Of the large screens only hits and unclear results are named; the others gave an inactive call. Unless noted, calls follow the shape of the dose curve; as a rule, active = well fitted curve in the direction sought with a large enough effect; inconclusive = small, poorly fitted or top-dose-only effect, or another doubt; inactive = no such curve, though single readings can be large; an effect the other way counts as inactive or inconclusive.

c1ccc(N2CC[C@@]3(CCCNC3)C2)cc1	none (no result: p53 reactivator, CtBP-E1A inh, Six1-Eya2 inh)
Cc1ccccc1-n1c(O)c(/C=N/NC(=O)c2ccccc2O)c(=O)[nH]c1=S	CtBP-E1A inh -101, Six1-Eya2 inh -92, RORgamma inh inconclusive
COc1cccc([C@@]2(O)CCCCC2CN(C)C)c1 (stereo partly specified)	none (no result: p53 reactivator, CtBP-E1A inh, Six1-Eya2 inh)
CCn1nc(-c2ccccc2)nc2c(=O)n(C)c(=O)nc1-2	VP16 counter 1.3µM, RORgamma inh 0.89µM (no result: p53 reactivator)
COc1ccc2[nH]c3c(c2c1)CCN=C3C	CtBP-E1A inh inconclusive, Six1-Eya2 inh -70
CC(C)OCCCNC(=O)c1c(N)n(Cc2cccs2)c2nc3ccccc3nc12	VP16 counter 16µM, RORgamma inh inconclusive
CCN1CCN(CC(c2ccccc2)c2ccccc2)CC1	RORgamma inh 20µM (no result: p53 reactivator)
CC(C)CNC(=O)c1c(N)n(Cc2ccc3c(c2)OCO3)c2nc3ccccc3nc12	VP16 counter 7.1µM, RORgamma inh inconclusive
O=C(Cl)C(Cl)(Cl)Cl	none (no result: p53 reactivator, CtBP-E1A inh, Six1-Eya2 inh)
O=C(N/N=C/c1c(O)n(-c2ccccc2)c(=S)[nH]c1=O)c1ccccc1	CtBP-E1A inh -89, Six1-Eya2 inh -92, RORgamma inh 7.9µM
CCNC(=O)CCSc1nc2cc(Cl)ccc2o1	VP16 counter inconclusive
CN(C(=O)Cc1ccc(Cl)c(Cl)c1)[C@H](CN1CCCC1)c1cccc(N=C=S)c1	VP16 counter inconclusive, RORgamma inh 32µM (no result: p53 reactivator, CtBP-E1A inh, Six1-Eya2 inh)
Cc1[nH]cnc1CCN	none (no result: p53 reactivator, CtBP-E1A inh, Six1-Eya2 inh)
CC/C(=N\NC(=S)Nc1ccccc1)c1c(O)[nH]c(=O)[nH]c1=O	VP16 counter inconclusive, RORgamma inh 5.6µM
Cc1c(N=Nc2c(O)[nH]c(=O)[nH]c2=O)c(=O)n(-c2ccccc2)n1C	Six1-Eya2 inh -91 (no result: CtBP-E1A inh)
O=C1CC2OCC=C3CN4CCC56c7ccccc7N1C5C2C3CC46 (stereo unspecified)	none (no result: p53 reactivator, CtBP-E1A inh, Six1-Eya2 inh)
CCOP(=S)(OCC)Oc1ncn(-c2ccccc2)n1	VP16 counter inconclusive (no result: p53 reactivator, CtBP-E1A inh, Six1-Eya2 inh)
CC1Oc2cc3c(-c4c(O)cc(O)c5c(O)c6c(cc45)OC(C)C(C)C6=O)c(O)cc(O)c3c(O)c2C(=O)C1C (stereo unspecified)	VP16 counter inconclusive, RORgamma inh 4µM
CC1=CC[C@@H]2[C@@H](C1)c1c(O)cc(CC#CCCCNS(C)(=O)=O)cc1OC2(C)C	VP16 counter inconclusive (no result: p53 reactivator, CtBP-E1A inh, Six1-Eya2 inh)
COc1ccc(-c2nc3ccccc3c(=O)n2-c2ccc(OC)cc2)cc1	none
CC1=CC(c2ccccc2)NC(=S)N1 (stereo unspecified)	VP16 counter inconclusive, RORgamma inh 11µM
O=C(N/N=C/c1c(O)n(-c2ccccc2)c(=O)[nH]c1=O)c1ccncc1	Six1-Eya2 inh inconclusive
CC1CCCCC1n1c(-c2cccnc2)n[nH]c1=S (stereo unspecified)	VP16 counter inconclusive, RORgamma inh 10µM
CC(=O)Oc1ccc(/C=C/c2cc(OC(C)=O)cc(OC(C)=O)c2)cc1	VP16 counter inconclusive, RORgamma inh 4µM (no result: p53 reactivator, CtBP-E1A inh, Six1-Eya2 inh)
Cc1c(N=Nc2c(O)n(-c3ccc(Br)cc3)c(=O)[nH]c2=O)c(=O)n(-c2ccccc2)n1C	CtBP-E1A inh -94, Six1-Eya2 inh -92
COC1=CC(=O)O[C@H](/C=C/c2ccc3c(c2)OCO3)C1	none (no result: p53 reactivator, CtBP-E1A inh, Six1-Eya2 inh)
CC1(C)C(=O)C=C[C@@]2(C)C1=C(O)C(=O)[C@@]1(C)C2CC[C@@]2(C)C(c3ccoc3)C[C@H]3O[C@@]321 (stereo partly specified)	VP16 counter 10µM, RORgamma inh 8.9µM (no result: p53 reactivator, CtBP-E1A inh, Six1-Eya2 inh)
N#CC(O)c1ccccc1 (stereo unspecified)	none (no result: p53 reactivator, CtBP-E1A inh, Six1-Eya2 inh)
Clc1ccc(C(c2ccc(Cl)cc2)n2cc[n+](CC(OCc3ccc(Cl)cc3Cl)c3ccc(Cl)cc3Cl)c2)cc1 (stereo unspecified)	VP16 counter 11µM, RORgamma inh inconclusive
Cc1c(N=Cc2c(O)n(C)c(=O)[nH]c2=O)c(=O)n(-c2ccccc2)n1C	none (no result: CtBP-E1A inh)
O=C(N/N=C/c1c(O)n(C2CC2)c(=S)[nH]c1=O)c1ccccc1O	p53 reactivator 6.3µM, CtBP-E1A inh -85, Six1-Eya2 inh -83, VP16 counter 7.1µM, RORgamma inh 5.6µM
COc1cccc(/C=N/NC(=O)c2c(C)nc3ccc(Br)cn23)c1	VP16 counter inconclusive, RORgamma inh 14µM
O=C(Cl)/C=C/C(=O)Cl	none (no result: p53 reactivator, CtBP-E1A inh, Six1-Eya2 inh)
